Assay outcomes deposited in PubChem by National Center for Advancing Translational Sciences (NCATS).
In the library only some 7.4% were active in any assay of this set; here they are far more common.
FLuc counter: qHTS profiling assay for firefly luciferase inhibitor/activator using purifed enzyme and Km concentrations of substrates (counterscreen for miR-21 project) | Luciferin 4-monooxygenase (Photinus pyralis), P08659 | purified FLuc, Km substrates, luminescence inhibition | Potency, µM (series often up to 57.5 µM), inactives show at the highest dose activity change, negative = inhibition, most hits filed as inhibitors | hit rate 6.9% among 360,000 | AID 588342, 2011;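 note: plate controls were vehicle for no effect and reference inhibitor for full effect; nearly all actives have a fitted effect of over 55% in size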
Target sequence (P08659 whole entry, looked up): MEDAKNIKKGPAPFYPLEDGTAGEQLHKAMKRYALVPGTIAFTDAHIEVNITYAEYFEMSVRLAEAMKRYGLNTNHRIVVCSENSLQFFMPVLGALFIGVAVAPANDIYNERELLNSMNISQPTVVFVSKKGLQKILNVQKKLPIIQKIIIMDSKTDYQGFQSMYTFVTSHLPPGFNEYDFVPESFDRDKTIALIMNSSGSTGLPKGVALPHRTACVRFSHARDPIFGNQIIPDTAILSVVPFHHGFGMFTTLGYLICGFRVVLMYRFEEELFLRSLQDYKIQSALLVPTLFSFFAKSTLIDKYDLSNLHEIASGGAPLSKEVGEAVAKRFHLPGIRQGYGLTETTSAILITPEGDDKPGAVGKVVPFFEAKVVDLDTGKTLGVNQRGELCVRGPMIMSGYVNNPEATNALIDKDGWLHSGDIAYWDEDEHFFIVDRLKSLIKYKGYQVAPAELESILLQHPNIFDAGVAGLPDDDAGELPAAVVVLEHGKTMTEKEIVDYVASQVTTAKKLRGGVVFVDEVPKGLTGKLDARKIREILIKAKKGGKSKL
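Purified P. pyralis luciferase, 10 nM final, with Km-level 10 uM D-luciferin and 10 uM ATP in 50 mM Tris acetate pH 7.5, 10 mM Mg acetate, 0.01% Tween-20, 0.05% BSA; 6-point qHTS titration about 60 µM downward; luminescence read.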
NPC1 promoter act: qHTS Assay for NPC1 Promoter Activators | AID 485313, 2010 | hit rate 2.4% among 320,000 | Huh7 NPC1 promoter luciferase reporter, 24 h | Potency, µM (series often up to 9.22 µM), inactives show top-dose activation, hits mostly activators; note: % of control where 0% means no effect; nearly all actives have a fitted effect of over 60% in size
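Cells: Huh7 expressing luciferase under the NPC1 promoter, 1500/well. Seeded 2 h, compound added, incubated 24 h at 37 °C. Luciferase reagent, 10 min ambient, then luminescence.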
KinaseGlo FLuc: Counterscreen for Luciferase (Kinase-Glo TM) Inhibition. Luciferin 4-monooxygenase (Photuris pensylvanica), Q27757. Potency, µM (highest dose often 38.3 µM), for the others: at the highest dose activity change, negative = inhibition, most hits filed as inhibitors. hit rate 0.28% among 200,000. Kinase-Glo luciferase, ATP luminescence, 8 min. AID 1379, 2008; note: % is set by controls: 0 for no effect and ±100 for the full control effect; nearly all actives have a fitted effect of over 60% in size
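Inhibition of Kinase-Glo luciferase light generation was assessed at 10 uM ATP in pH 7.2 imidazole buffer, with luminescence measured after eight minutes at ambient temperature.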
Rab9 promoter act: qHTS Assay for Rab9 Promoter Activators; Huh7 Rab9 promoter-luciferase reporter, luminescence, 24 h; Potency, µM (titrated, usually from 9.22 µM), for the others: at the top dose activation, negative = inhibition, usual class: activators; hit rate 2.8% among 320,000; AID 485297, 2010; note: % of control where 0% means no effect; nearly all actives have a fitted effect of over 60% in size
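Quantitative HTS format; Huh7 Rab9-luciferase reporter cells (1500/well) receive compound 2 h post-plating, incubate 24 h at 37 °C, then get luciferase reagent for 10 min before luminescence reading.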
ELG1 genotoxic: qHTS screen for small molecules that induce genotoxicity in human embryonic kidney (HEK293T) cells expressing luciferase-tagged ELG1; hit rate 1.3% among 330,000; AID 504466, 2011; HEK293T ELG1-luciferase reporter, luminescence, 16 h; Potency, µM (series often up to 46 µM), inactives show at the top dose activity change, positive = activation, most hits filed as activators; note: % of control where 0% means no effect; nearly all actives have a fitted effect of over 60% in size
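Genotoxicity was scored as increased ELG1-luciferase reporter signal, measured by ONE-Glo luminescence (30 min, room temperature). Compound or vehicle exposure of the HEK293T reporter cells lasted 16 hr at 37°C.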
SMN2 splice enh: qHTS Assay for Enhancers of SMN2 Splice Variant Expression; HEK293 SMN2-luciferase splicing reporter, luminescence, 30-36 h; Potency, µM (top dose mostly 46.1 µM), for inactives: at the highest dose activity change, positive = activation, actives largely listed as activators; hit rate 2.8% among 210,000; note: % of control where 0% means no effect; nearly all actives have a fitted effect of over 55% in size
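qHTS luciferase splicing reporter: luminescence rises when SMN2 exon 7 is included in transfected HEK293 cells. Compound exposure lasted 30-36 h at 37C, with 4.5 mM final sodium butyrate as control, followed by a ONE-Glo read.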
Numbers without * were called inactive; u = inconclusive; x = no result shown; [ ] = dose if it differs, or a comment. Calls come from the whole dose curve; as a rule, active = well fitted curve in the direction sought with a large enough effect; inconclusive = small, poorly fitted or top-dose-only effect, or another doubt; inactive = no such curve, though single readings can be large; an effect the other way counts as inactive or inconclusive. Potency is the fitted concentration of half-maximal effect.

SMILES	FLuc counter	NPC1 promoter act	KinaseGlo FLuc	Rab9 promoter act	ELG1 genotoxic	SMN2 splice enh
COc1cc2nncc(SCc3ccc(Cl)c(Cl)c3)c2cc1OC	x	x	-0.9%[7.66 µM]	x	x	-4.9%[9.22 µM]
COc1ccc(N2CCN(c3ncnc4c3cnn4-c3ccc(C)c(Cl)c3)CC2)cc1	4.7%	x	x	x	x	x
CC(N)=Nc1ccc([N+](=O)[O-])cc1	0.4%	-1.2%	-0.9%	2.5%	-0.8%	-7.7%
O=C1Nc2ccccc2/C1=C\C(=O)c1ccccc1	u	-4.8%	x	-0.5%	1.1%	x
Cc1cc(C(=O)N/N=C/c2cc(Cl)cc([N+](=O)[O-])c2O)n[nH]1	26.9µM*	-2.6%	x	-2.8%	-7.7%	x
O=C(Nc1ccccc1Cl)c1cccs1	u	12.9%	-5.7%	26.1%	8.2%	-7.7%
COc1cc(O)ccc1-c1nc2ccc(Br)cn2c1Nc1ccccc1C	2.5%	x	x	x	x	-28.0%
CN(C)Cc1c(-c2ccc(Cl)cc2)nc2ccccn12	12µM*	u	-3.6%	u	u	12.6µM*
Cc1cc2nc([C@H](C)C(=O)c3ccc(Cl)cc3)c(=O)[nH]c2cc1C	x	x	-1.1%[7.66 µM]	x	x	3.55µM*
COc1cccc(/C=N/Nc2ccc(C(=O)O)cc2)c1O	0.19µM*	-39.4%	8.91µM*	-34.8%	-19.1%	-81.7%
COc1ccc(Cn2c(C(=O)O)c(CNCCc3cccs3)c3ccc(C)cc32)cc1	3.6%	x	x	x	x	x
O=C(Nc1cccc(C(=O)N2CCN(c3ccccc3)CC2)c1)c1nsc2ccccc12	2.69µM*	x	x	x	x	x
CC(C)[C@]1(Cl)CC[C@@H]2[C@]3(C)CCC[C@@](C)(C(=O)O)[C@H]3C[C@H](Cl)[C@@]2(Cl)[C@H]1Cl	x	x	-5.6%[7.66 µM]	x	x	-6.4%[9.22 µM]
Cn1cc(S(=O)(=O)N2CCCCCC2)cc1C(=O)Nc1ccc(Cl)c(C(F)(F)F)c1	-0.9%	x	x	x	x	x
CC(C)(C)c1ccc(OCCC(=O)OCC(=O)NC2CC2)cc1	15.1µM*	-3.8%	x	-8.2%	-0.6%	x
CCN(C(=O)Cn1nc(Cc2ccncc2)c2ccccc2c1=O)c1cccc(C(F)(F)F)c1	-1.5%	x	x	x	x	8.5%
COCCCNC(=O)C1CCN(c2nn3cc(-c4ccc(F)cc4)nc3s2)CC1	-18.2%	x	x	x	x	x
COC(=O)c1c(C)[nH]c(C(=O)/C=C/c2ccccc2Cl)c1C	u	2µM*	x	u	17.5%	x
O=c1cnc2ccccc2n1Cc1ccc(Br)cc1	26.9µM*	5.6%	x	18.5%	5.8%	x
CC(/C=N/NC(=O)CSc1nnc(SCc2ccccc2)s1)=C\c1ccco1	21.3µM*	-1.1%	-4.6%	3.2%	1.7%	16.9%
COc1ccccc1C(=O)Nc1ccc2c3c(cccc13)CC2	5.36µM*	u	-5.8%	u	12.1%	x
COC(=O)C(C)N1C(=O)S/C(=C\c2ccc(-c3ccc(C(=O)O)cc3C)o2)C1=O (stereo not given)	16.9µM*	2.82µM*	x	2.24µM*	u	x
CC(C)(C)c1ccc(NC(=O)c2ccsc2)cc1	1.07µM*	0.447µM*	x	0.398µM*	u	x
CCCCOc1ccc(C(=O)Nc2ccc(N3CCN(C)CC3)cc2)cc1	-12.1%	-2.6%	-2.7%	-4.1%	5.1%	11.7%
CCS(=O)(=O)N1CC(=O)N(c2ccc(Cl)cc2C)C(C)(C(=O)NC2CCCCCC2)C1 (stereo not given)	-4.7%	x	x	x	x	x
SMILES	FLuc counter	NPC1 promoter act	KinaseGlo FLuc	Rab9 promoter act	ELG1 genotoxic	SMN2 splice enh
N#Cc1ccc(Nc2nn3c(=O)c4ccccc4nc3s2)cc1	-12.7%	x	x	x	x	x
COc1ccc(C(=O)Nc2cccc(NC(=O)c3ccc(OC)c(OC)c3)n2)cc1OC	8.49µM*	2.5%	x	7.3%	-2.7%	x
CCOC(=O)C1(Cc2cccc(OC)c2)CCCN(C(=O)c2cc(CC(C)C)[nH]n2)C1 (stereo not given)	21.3µM*	u	x	3.55µM*	u	x
O=C(O)c1ccc(COc2ccc3c4c(c(=O)oc3c2)CCC4)o1	u	-3.2%	x	7.5%	17.1%	x
CC(On1c(-c2ccccc2)nc2ccc(Cl)cc21)C(=O)O (stereo not given)	u	-2.9%	1.7%	9.3%	6.1%	8.4%
O=C(NCc1ccccn1)c1cn(-c2ccccc2)nc1-c1ccc(Cl)cc1	19µM*	-1.9%	0.6%	-5.1%	0.3%	12.3%
O=C(Nc1ccccc1C(=O)N/N=C/c1ccco1)c1ccc(F)cc1	8.49µM*	-2.1%	7.08µM*	-4.0%	-1.3%	13.9%
Cc1nnc(S(=O)(=O)c2ccc(N=Nc3c(N)nc(N)nc3N)cc2)s1	x	x	-0.2%[7.66 µM]	x	x	16.2%[9.22 µM]
COc1ccc(CCNC(=O)c2ccc3c(c2)OCO3)cc1	u	23.0%	x	u	14.6%	x
COc1ccc(/C=N/NC(=O)c2cc(-c3ccccc3)nc3ccccc23)c(C(=O)O)c1OC	7.57µM*	2.5%	x	3.2%	3.3%	x
Cc1cc2nc(-c3ccc[nH]c3=O)n(Cc3ccc(F)cc3)c2cc1C	-16.5%	-1.0%	x	-3.1%	-0.9%	x
Cc1cccc(N2CCN(C(=O)c3ccc(NC(=O)c4nsc5ccccc45)cc3)CC2C)c1 (stereo not given)	4.78µM*	x	x	x	x	x
O=C(/C=C/c1ccccc1)c1c[nH]c2ccccc12	0.19µM*	0.631µM*	x	0.355µM*	u	x
Clc1cc(Cl)c2nc(N3CCCCC3)sc2c1	8.49µM*	2.82µM*	-8.0%	3.98µM*	u	u
O=C(Nc1ccc(C(=O)N2CCN(c3ccccc3F)CC2)cc1)c1nsc2ccccc12	5.36µM*	x	x	x	x	x
